# Data as given in PubChem BioAssay (EPA / NIEHS).
# Several values for one entry are separate records, joined by “and”; a condition that tells them apart may be missing. Identical values can stand only once. Results filed as inconclusive are left out. Activity calls are given as the source filed them. Rule for the calls: active = hit-call score of the fitted dose curve at least 0.9, where 1 is the maximum; inconclusive = response in the unintended direction; inactive = score below 0.9.
# Columns and labels:
# [1] = target: human Ephrin type-A Receptor 1 (EphA1), EPHA1 (gene 2041) (UniProt P21709); assay: NVS_ENZ_hEphA1: NovaScreen (NVS) Enzymatic Assay for human Ephrin type-A Receptor 1 (EphA1) (AID 2283158);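 note: activity is signal loss versus DMSO meaning EphA1 kinase inhibition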
# Chain of human Ephrin type-A Receptor 1 (EphA1), EPHA1 (gene 2041) (P21709 whole entry, looked up): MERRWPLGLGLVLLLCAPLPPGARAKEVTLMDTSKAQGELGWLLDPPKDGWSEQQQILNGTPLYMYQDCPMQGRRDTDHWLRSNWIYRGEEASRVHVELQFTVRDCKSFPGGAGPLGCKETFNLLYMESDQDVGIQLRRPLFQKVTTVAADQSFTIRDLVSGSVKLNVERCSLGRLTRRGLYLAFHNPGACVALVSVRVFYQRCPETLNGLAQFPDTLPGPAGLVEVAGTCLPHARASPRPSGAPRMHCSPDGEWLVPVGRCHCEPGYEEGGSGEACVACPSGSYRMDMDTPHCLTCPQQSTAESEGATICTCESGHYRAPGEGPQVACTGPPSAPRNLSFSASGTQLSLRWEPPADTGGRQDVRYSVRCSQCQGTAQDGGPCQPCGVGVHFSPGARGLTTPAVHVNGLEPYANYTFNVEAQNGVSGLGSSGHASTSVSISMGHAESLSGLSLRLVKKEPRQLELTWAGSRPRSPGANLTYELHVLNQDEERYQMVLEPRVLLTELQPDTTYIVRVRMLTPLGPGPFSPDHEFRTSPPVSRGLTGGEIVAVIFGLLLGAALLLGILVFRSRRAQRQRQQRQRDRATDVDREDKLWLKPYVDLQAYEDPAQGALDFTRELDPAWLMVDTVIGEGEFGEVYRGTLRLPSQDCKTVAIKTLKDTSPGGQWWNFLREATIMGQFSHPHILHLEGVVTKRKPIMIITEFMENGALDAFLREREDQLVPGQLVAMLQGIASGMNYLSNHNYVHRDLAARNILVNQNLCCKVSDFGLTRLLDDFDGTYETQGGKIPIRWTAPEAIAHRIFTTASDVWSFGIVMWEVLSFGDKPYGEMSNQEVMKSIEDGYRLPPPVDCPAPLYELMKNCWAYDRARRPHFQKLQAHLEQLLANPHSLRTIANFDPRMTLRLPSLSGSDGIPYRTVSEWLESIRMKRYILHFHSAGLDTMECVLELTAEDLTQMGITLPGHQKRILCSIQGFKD
# Summary of the method: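 Recombinant kinase, fluorescent substrate, mobility-shift separation, fluorescence read at 1 h. Single-point duplicates at 25 uM; hits (e.g., ≥30% inhibition) run singleton concentration-response, max 50 uM. DMSO = negative control/baseline.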
# [2] = target: human Matrix Metalloproteinase-9 (MMP9), MMP9 (gene 4318) (UniProt P14780); assay: NVS_ENZ_hMMP9: NovaScreen (NVS) Enzymatic Assay for human Matrix Metalloproteinase-9 (MMP9) (AID 2283190);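 note: cell-free recombinant MMP9 protease activity read by fluorescent substrate signal; active means inhibition seen as loss of fluorescence signal versus DMSO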
# Chain of human Matrix Metalloproteinase-9 (MMP9), MMP9 (gene 4318) (P14780 whole entry, looked up): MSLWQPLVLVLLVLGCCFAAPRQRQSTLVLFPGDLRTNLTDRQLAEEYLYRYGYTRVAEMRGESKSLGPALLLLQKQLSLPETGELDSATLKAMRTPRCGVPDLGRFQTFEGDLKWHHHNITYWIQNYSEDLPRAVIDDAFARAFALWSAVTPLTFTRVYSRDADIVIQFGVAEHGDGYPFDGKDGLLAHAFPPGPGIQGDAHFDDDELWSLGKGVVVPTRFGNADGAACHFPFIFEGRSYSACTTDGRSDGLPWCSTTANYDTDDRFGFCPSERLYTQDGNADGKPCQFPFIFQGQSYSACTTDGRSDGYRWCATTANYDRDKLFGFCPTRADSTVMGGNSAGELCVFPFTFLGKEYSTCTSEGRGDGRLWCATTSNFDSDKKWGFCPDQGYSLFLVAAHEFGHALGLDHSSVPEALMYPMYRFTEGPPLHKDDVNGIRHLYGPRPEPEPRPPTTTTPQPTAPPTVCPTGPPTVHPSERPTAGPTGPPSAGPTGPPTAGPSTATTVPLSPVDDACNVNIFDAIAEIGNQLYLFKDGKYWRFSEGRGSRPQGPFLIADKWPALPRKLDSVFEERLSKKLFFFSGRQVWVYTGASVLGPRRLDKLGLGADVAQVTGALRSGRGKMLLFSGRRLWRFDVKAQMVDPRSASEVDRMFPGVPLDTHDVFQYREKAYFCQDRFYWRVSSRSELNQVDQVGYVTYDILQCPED
# Summary of the method: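 Extracted enzyme, fluorescent substrate, 1 h post-dose read. Single conc 25 uM in duplicate, then concentration series for actives. Activity = signal loss relative to DMSO negative control.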
# [3] = target: human Phosphodiesterase 5 (PDE5), PDE5A (gene 8654) (UniProt O76074); assay: NVS_ENZ_hPDE5: NovaScreen (NVS) Enzymatic Assay for human Phosphodiesterase 5 (PDE5) (AID 2283194)
# Summary of the method: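 Screening began in duplicate at 25 uM, with actives taken into concentration-response. Enzyme activity of recombinant PDE5 toward its substrate was measured at 1 h by fluorescence mobility-shift detection, relative to DMSO controls.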
# [4] = target: human Dual Specificity Protein Phosphatase 3 (DUSP3), DUSP3 (gene 1845) (UniProt P51452); assay: NVS_ENZ_hDUSP3: NovaScreen (NVS) Enzymatic Assay for human Dual Specificity Protein Phosphatase 3 (DUSP3) (AID 2283152);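 note: phosphatase activity of recombinant human DUSP3 on a fluorogenic substrate without cells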
# Chain of human Dual Specificity Protein Phosphatase 3 (DUSP3), DUSP3 (gene 1845) (P51452 whole entry, looked up): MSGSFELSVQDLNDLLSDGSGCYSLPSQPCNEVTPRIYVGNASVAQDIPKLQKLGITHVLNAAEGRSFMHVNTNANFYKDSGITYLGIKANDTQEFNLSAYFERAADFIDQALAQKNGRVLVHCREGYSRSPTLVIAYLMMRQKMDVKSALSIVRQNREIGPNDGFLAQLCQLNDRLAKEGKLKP
# Summary of the method: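 Cell-free fluorescence-intensity enzyme activity assay with recombinant protein and substrate; loss of signal fitted relative to DMSO baseline. Primary screen in duplicate at 25 uM, actives then run in concentration series; measured 0 h after dosing.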
# [5] = target: human Esterase Plasma (ES), BCHE (gene 590) (UniProt P06276); assay: NVS_ENZ_hES: NovaScreen (NVS) Enzymatic Assay for human Esterase Plasma (ES) (AID 2283157)
# Chain of human Esterase Plasma (ES), BCHE (gene 590) (P06276 whole entry, looked up): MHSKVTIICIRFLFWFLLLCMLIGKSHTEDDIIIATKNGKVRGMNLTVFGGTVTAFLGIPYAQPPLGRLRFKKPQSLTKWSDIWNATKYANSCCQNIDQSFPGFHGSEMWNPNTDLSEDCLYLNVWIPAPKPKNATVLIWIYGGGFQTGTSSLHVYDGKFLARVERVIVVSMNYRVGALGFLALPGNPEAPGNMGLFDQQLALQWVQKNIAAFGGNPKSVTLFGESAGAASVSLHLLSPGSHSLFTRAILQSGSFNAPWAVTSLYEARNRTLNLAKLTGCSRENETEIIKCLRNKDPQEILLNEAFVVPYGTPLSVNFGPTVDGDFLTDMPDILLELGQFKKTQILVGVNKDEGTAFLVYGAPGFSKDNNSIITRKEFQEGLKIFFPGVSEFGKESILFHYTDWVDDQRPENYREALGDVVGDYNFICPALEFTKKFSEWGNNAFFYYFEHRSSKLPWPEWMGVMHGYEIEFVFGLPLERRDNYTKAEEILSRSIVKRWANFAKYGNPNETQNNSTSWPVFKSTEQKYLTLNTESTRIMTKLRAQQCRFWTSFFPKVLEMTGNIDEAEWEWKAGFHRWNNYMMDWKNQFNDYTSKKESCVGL
# Summary of the method: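 Primary single-concentration screen at 25 uM in duplicate, then concentration-response to a 50 uM top dose. Human plasma esterase activity detected colorimetrically after 0.25 h incubation, with DMSO as baseline.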
# [6] = target: human Elastase, ELANE (gene 1991) (UniProt P08246); assay: NVS_ENZ_hElastase: NovaScreen (NVS) Enzymatic Assay for human Elastase (AID 2283153)
# Chain of human Elastase, ELANE (gene 1991) (P08246 whole entry, looked up): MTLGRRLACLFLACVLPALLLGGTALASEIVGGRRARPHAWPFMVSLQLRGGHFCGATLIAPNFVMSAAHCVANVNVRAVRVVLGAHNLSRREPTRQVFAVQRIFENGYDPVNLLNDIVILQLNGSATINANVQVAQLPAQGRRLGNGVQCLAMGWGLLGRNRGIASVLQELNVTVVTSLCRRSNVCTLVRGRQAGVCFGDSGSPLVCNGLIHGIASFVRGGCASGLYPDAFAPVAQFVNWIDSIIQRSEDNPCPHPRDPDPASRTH
# Summary of the method: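 Concentration-response to 50 uM max, run singly for chemicals passing a threshold (e.g., 30% inhibition) in a duplicate 25 uM single-point screen. Neutrophil-derived human elastase, absorbance read-out of enzyme activity at 1.5 h; DMSO baseline.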
# [7] = target: human FYN Proto-Oncogene, Src family Tyrosine Kinase (Fyn), FYN (gene 2534) (UniProt P06241); assay: NVS_ENZ_hFyn: NovaScreen (NVS) Enzymatic Assay for human FYN Proto-Oncogene, Src family Tyrosine Kinase (Fyn) (AID 2283161)
# Chain of human FYN Proto-Oncogene, Src family Tyrosine Kinase (Fyn), FYN (gene 2534) (P06241 whole entry, looked up): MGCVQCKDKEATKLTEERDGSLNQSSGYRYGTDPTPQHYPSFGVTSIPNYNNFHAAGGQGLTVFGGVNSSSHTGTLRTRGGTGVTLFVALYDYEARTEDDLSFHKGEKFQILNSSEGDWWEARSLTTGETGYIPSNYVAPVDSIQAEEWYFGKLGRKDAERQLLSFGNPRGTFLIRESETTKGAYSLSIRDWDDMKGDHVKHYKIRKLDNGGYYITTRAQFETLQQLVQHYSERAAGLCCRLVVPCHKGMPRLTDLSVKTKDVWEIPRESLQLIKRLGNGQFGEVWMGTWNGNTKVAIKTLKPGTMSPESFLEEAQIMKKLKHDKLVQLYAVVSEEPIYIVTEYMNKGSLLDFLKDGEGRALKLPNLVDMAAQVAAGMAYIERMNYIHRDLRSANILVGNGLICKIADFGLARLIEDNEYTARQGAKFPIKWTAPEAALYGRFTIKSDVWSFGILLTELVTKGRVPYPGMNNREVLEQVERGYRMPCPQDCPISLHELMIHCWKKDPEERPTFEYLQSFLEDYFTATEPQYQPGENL
# Summary of the method: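 Cell-free kinase activity read by fluorescence after mobility-shift separation of substrate and product, 1 h post-dose. Initial single concentration 25 uM in duplicate, then concentration-response follow-up; DMSO baseline.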
# [8] = target: human Janus Kinase 2 (Jak2), JAK2 (gene 3717) (UniProt O60674); assay: NVS_ENZ_hJak2: NovaScreen (NVS) Enzymatic Assay for human Janus Kinase 2 (Jak2) (AID 2283169)
# Summary of the method: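 Single-point duplicate screen at 25 uM, with hits run in concentration series to a 50 uM top dose. Substrate-product separation by mobility shift with fluorescence detection, 1 h post-dosing; DMSO baseline.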
# [9] = target: Collagenase 3 (Homo sapiens) (UniProt P45452); assay: NVS_ENZ_hMMP13: NovaScreen (NVS) Enzymatic Assay for human Matrix Metalloproteinase-13 (MMP13) (AID 2283182)
# Summary of the method: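 Recombinant MMP13 cleaving fluorescent substrate, cell-free, measured 1 h after dosing. Primary duplicate screen at 25 uM; actives tested in concentration-response up to 50 uM; loss of signal relative to DMSO.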
# [10] = target: human Matrix Metalloproteinase-3 (MMP3), MMP3 (gene 4314) (UniProt P08254); assay: NVS_ENZ_hMMP3: NovaScreen (NVS) Enzymatic Assay for human Matrix Metalloproteinase-3 (MMP3) (AID 2283185)
# Summary of the method: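 Fluorescent substrate turnover by recombinant MMP3 read after 1 h, signal loss scored against DMSO. Compounds first run in duplicate at 25 uM single dose, then actives confirmed by concentration series.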
# [11] = target: human Mitogen- and Stress-activated Protein Kinase-1 (Msk1), RPS6KA5 (gene 9252) (UniProt O75582); assay: NVS_ENZ_hMsk1: NovaScreen (NVS) Enzymatic Assay for human Mitogen- and Stress-activated Protein Kinase-1 (Msk1) (AID 2283187)
# Chain of human Mitogen- and Stress-activated Protein Kinase-1 (Msk1), RPS6KA5 (gene 9252) (O75582 whole entry, looked up): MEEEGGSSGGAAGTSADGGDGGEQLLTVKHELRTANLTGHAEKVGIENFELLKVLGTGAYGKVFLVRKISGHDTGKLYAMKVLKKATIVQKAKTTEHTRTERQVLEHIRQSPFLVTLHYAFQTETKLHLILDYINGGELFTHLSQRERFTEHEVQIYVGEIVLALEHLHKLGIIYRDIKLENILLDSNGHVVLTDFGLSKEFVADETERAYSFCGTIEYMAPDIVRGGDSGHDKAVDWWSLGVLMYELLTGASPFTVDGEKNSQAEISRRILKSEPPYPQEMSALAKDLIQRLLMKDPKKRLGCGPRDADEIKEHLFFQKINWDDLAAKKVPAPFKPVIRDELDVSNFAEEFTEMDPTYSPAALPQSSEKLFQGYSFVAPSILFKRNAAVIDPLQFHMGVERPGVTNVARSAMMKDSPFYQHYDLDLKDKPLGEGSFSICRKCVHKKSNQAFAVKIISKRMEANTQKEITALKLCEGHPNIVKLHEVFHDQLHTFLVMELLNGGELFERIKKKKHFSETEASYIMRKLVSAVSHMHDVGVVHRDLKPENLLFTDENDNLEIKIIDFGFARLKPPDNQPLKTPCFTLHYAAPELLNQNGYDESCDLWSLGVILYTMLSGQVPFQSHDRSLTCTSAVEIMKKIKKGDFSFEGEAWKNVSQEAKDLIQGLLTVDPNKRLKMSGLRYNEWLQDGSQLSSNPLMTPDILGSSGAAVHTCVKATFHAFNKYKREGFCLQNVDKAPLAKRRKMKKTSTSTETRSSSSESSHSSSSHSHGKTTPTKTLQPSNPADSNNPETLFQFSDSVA
# Summary of the method: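 Chemicals first run in duplicate at 25 uM, with actives followed up in singleton concentration series to 50 uM maximum. Enzyme activity came from substrate/product mobility-shift separation with fluorescence detection after 1 h incubation of the recombinant protein.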
# [12] = target: human Phosphodiesterase 4A1 (PDE4A1), PDE4A (gene 5141) (UniProt P27815); assay: NVS_ENZ_hPDE4A1: NovaScreen (NVS) Enzymatic Assay for human Phosphodiesterase 4A1 (PDE4A1) (AID 2283191)
# Chain of human Phosphodiesterase 4A1 (PDE4A1), PDE4A (gene 5141) (P27815 whole entry, looked up): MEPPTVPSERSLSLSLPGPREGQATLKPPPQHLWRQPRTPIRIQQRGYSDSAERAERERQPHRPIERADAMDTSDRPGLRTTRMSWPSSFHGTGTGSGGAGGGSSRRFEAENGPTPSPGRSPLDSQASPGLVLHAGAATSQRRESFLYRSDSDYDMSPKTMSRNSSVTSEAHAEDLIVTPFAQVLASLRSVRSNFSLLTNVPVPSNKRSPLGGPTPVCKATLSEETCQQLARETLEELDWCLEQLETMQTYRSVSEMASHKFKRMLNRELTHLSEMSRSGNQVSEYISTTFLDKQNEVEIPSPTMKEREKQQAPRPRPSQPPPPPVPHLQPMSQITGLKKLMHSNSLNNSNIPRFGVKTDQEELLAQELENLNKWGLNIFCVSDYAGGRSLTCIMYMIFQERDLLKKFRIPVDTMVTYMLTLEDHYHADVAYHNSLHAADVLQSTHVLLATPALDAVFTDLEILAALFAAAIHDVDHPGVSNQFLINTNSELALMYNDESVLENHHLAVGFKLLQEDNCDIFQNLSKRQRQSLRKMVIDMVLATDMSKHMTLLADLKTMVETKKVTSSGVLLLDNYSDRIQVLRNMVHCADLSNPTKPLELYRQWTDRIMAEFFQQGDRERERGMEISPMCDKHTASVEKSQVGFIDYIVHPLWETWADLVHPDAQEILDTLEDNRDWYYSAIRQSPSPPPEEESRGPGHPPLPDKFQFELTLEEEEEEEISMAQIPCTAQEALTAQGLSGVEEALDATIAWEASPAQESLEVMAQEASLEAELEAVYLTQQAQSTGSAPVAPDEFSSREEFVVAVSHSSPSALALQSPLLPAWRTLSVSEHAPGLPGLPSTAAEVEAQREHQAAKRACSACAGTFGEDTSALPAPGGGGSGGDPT
# Summary of the method: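 Fluorescent substrate turnover by recombinant PDE4A1 read after 1 h by mobility-shift separation. Primary duplicate screen at 25 uM; hits retested in concentration series with a 50 uM maximum, relative to DMSO.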
# [13] = target: cAMP-dependent protein kinase catalytic subunit alpha (Homo sapiens) (UniProt P17612); assay: NVS_ENZ_hPKA: NovaScreen (NVS) Enzymatic Assay for human Protein Kinase A (PKA) (AID 2283192)
# Summary of the method: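 Cell-free kinase activity read by fluorescence after mobility-shift separation of substrate and product, 1 h post-dosing. Single-concentration duplicate screen (25 uM) preceded singleton concentration series (top 50 uM); loss of signal versus DMSO.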
# [14] = target: Glycogen synthase kinase-3 beta (Homo sapiens) (UniProt P49841); assay: NVS_ENZ_hGSK3b: NovaScreen (NVS) Enzymatic Assay for human Glycogen Synthase Kinase-3 beta (GSK3b) (AID 2283165)
# Summary of the method: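 Recombinant enzyme with specific fluorescent substrate, 1 h, product separated by electrophoretic mobility shift. Primary duplicate screen at 25 uM; actives (e.g. 30% inhibition) followed in singleton concentration-response to 50 uM. Signal loss fitted versus DMSO.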
# [15] = target: Histone deacetylase 3 (Homo sapiens) (UniProt O15379); assay: NVS_ENZ_hHDAC3: NovaScreen (NVS) Enzymatic Assay for human Histone Deacetylase 3 (HDAC3) (AID 2283163)
# Summary of the method: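 Cell-free enzyme format: loss of fluorescent product after mobility-shift separation, 1 h incubation, recombinant human HDAC3. Single 25 uM duplicate screen first, then concentration series to a 50 uM top for hits; DMSO as baseline.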
# [16] = target: human Colony Stimulating Factor 1 Receptor (CSF1R), CSF1R (gene 1436) (UniProt P07333); assay: NVS_ENZ_hCSF1R: NovaScreen (NVS) Enzymatic Assay for human Colony Stimulating Factor 1 Receptor (CSF1R) (AID 2283150)
# Summary of the method: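 Compounds screened in duplicate at 25 uM, then concentration-response (top 50 uM) for those passing threshold such as 30% inhibition; recombinant CSF1R activity measured 1 h post-dosing via fluorescent substrate/product mobility-shift separation, loss of signal versus DMSO.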
# [17] = target: human Insulin Receptor (InsR), INSR (gene 3643) (UniProt P06213); assay: NVS_ENZ_hInsR: NovaScreen (NVS) Enzymatic Assay for human Insulin Receptor (InsR) (AID 2283168)
# Summary of the method: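 Cell-free enzyme assay read 1 h post-dose by fluorescence after substrate/product mobility-shift separation. Duplicate 25 uM primary screen, then singleton concentration-response up to 50 uM for compounds passing threshold; loss of signal vs DMSO.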
# [18] = target: Mitogen-activated protein kinase 3 (Homo sapiens) (UniProt P27361); assay: NVS_ENZ_hMAPK3: NovaScreen (NVS) Enzymatic Assay for human Mitogen-Activated Protein Kinase 3 (MAPK 3) (AID 2283177)
# Summary of the method: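 Chemicals were first tested in duplicate at 25 uM, with hits re-run as concentration series (max 50 uM). Recombinant enzyme activity, measured 1 h post-dose in a cell-free format, was read by fluorescence/mobility shift relative to DMSO.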
# [19] = target: human Matrix Metalloproteinase-7 (MMP7), MMP7 (gene 4316) (UniProt P09237); assay: NVS_ENZ_hMMP7: NovaScreen (NVS) Enzymatic Assay for human Matrix Metalloproteinase-7 (MMP7) (AID 2283183)
# Summary of the method: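 Compounds first tested at 25 uM in duplicate, then at up to 50 uM in concentration series if active. Protease activity measured by fluorescence intensity 1 h after dosing, with fitting relative to DMSO.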
# [20] = target: human Matrix Metalloproteinase-2 (MMP2), MMP2 (gene 4313) (UniProt P08253); assay: NVS_ENZ_hMMP2: NovaScreen (NVS) Enzymatic Assay for human Matrix Metalloproteinase-2 (MMP2) (AID 2283184)
# Summary of the method: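 Compounds first screened in duplicate at a single 25 uM, with actives followed up in concentration series. Recombinant human MMP2 cleaves a fluorogenic substrate; fluorescence taken at 1 h, inhibition fitted relative to DMSO.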
smiles,measurement,setting,value
Nc1ccc(N)c([N+](=O)[O-])c1,outcome,[1],inactive
same,AC50,[2],4.96 µM (active) and 1.02 µM (active)
CC(CO)(CO)[N+](=O)[O-],outcome,[1],inactive
CCOC(=O)C=Cc1ccccc1,outcome,[1],inactive
CCCCOCCOCCO,outcome,[3],inactive
N#CCCCC(C#N)CCC#N (configuration not stated),outcome,[1],inactive
NC(=O)NC(N)=O,AC50,[4],25 µM (active)
same,outcome,[1],inactive
CCCOC(=O)CC,AC50,[2],6.89 µM (active)
CC/C=C\C#N,AC50,[4],40.4 µM (active)
same,outcome,[5],inactive
CCCCCCCC1CCCC1=O (configuration not stated),outcome,[1],inactive
O=C(c1ccc(OCCN2CCCCC2)cc1)c1c(-c2ccc(O)cc2)sc2cc(O)ccc12,AC50,[4],12.6 µM (active)
same,AC50,[6],21 µM (active)
same,outcome,[5],inactive
same,outcome,[1],inactive
same,AC50,[7],35.6 µM (active)
same,AC50,[8],25 µM (active)
same,AC50,[9],17.4 µM (active)
same,outcome,[10],inactive
same,AC50,[11],22.1 µM (active)
same,outcome,[12],inactive
same,AC50,[13],16.7 µM (active)
same,AC50,[3],4.96 µM (active)
C=C(C)C(N)=O,outcome,[14],inactive
same,outcome,[3],inactive
CC(C)(O)CCc1ccccc1,outcome,[2],inactive
CCCCCCCCCO,AC50,[2],10.6 µM (active)
NC(=O)c1c(Cl)cccc1Cl,outcome,[1],inactive
C[C@]12CC[C@@H]3c4ccc(O)cc4CC[C@H]3[C@@H]1CC[C@@H]2O,outcome,[15],inactive
CC1(C)CC(=O)CC(C)(C)N1,outcome,[1],inactive
C1COCO1,outcome,[1],inactive
CC(C)OB(OC(C)C)OC(C)C,outcome,[1],inactive
C=CCOCC(O)CO (configuration not stated),AC50,[2],1.68 µM (active)
Cc1cc(N)n(-c2ccccc2)n1,outcome,[1],inactive
OCCN1CCOCC1,AC50,[2],4.96 µM (active)
Cc1ccc(C(C)(C)O)cc1,AC50,[1],44.3 µM (active)
same,AC50,[2],4.24 µM (active)
CC/C(=C(\c1ccccc1)c1ccc(OCCN(C)C)cc1)c1ccccc1,outcome,[16],inactive
same,outcome,[4],inactive
same,outcome,[1],inactive
same,AC50,[7],22.9 µM (active)
same,outcome,[17],inactive
same,AC50,[8],11.1 µM (active)
same,outcome,[18],inactive
same,AC50,[9],42.5 µM (active)
same,outcome,[19],inactive
same,outcome,[20],inactive
same,outcome,[11],inactive
same,outcome,[2],inactive
same,AC50,[12],27.9 µM (active)
same,outcome,[13],inactive
